Source: publication PMC4336329 (PLoS ONE, 2015)
The campaign covered roughly 310,000 compounds. About 2,200 (0.71%) showed an effect of 50% or more. The effect is printed as a negative number. The full list was thinned out, with strong results kept by preference.

The compounds below were run against human ether-à-go-go-related gene (hERG) potassium channel (human, UniProt Q12809) (assay: primary screen, population patch clamp on CHO cells stably expressing hERG; higher = less effect of the substance).
Sequence of human ether-à-go-go-related gene (hERG) potassium channel (Q12809 whole entry, looked up): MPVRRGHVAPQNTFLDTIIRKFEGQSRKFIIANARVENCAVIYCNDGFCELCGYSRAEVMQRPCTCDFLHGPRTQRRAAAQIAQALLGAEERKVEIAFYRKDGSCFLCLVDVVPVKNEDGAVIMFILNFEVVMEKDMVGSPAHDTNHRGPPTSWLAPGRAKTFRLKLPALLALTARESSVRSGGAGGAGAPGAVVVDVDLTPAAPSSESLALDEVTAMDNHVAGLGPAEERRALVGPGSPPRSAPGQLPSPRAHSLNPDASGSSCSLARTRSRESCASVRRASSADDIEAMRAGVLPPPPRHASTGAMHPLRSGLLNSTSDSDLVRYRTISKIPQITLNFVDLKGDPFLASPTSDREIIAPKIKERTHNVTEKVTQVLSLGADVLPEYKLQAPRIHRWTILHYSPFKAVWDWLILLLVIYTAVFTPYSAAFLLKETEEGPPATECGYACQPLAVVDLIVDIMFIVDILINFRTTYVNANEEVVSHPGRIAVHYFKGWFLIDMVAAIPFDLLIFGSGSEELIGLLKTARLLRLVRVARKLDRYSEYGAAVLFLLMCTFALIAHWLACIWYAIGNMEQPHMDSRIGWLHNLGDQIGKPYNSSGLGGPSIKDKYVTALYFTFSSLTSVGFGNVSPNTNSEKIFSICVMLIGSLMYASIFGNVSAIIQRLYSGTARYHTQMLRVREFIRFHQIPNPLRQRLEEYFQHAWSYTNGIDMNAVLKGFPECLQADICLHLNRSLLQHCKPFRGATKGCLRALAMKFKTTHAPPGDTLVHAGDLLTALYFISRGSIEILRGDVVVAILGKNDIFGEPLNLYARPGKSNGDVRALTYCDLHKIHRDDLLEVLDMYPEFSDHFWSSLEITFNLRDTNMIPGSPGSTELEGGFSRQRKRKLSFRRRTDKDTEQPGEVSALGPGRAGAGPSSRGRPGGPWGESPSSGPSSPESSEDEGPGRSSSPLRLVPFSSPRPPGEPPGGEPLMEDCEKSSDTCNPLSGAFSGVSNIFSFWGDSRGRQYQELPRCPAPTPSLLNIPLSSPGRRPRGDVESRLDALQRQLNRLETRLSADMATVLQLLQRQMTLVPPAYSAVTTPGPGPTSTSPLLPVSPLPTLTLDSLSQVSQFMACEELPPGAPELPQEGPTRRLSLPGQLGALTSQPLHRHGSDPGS

Row | SMILES | hERG current change (%, negative = inhibition) at 1uM [%]
1 | COC(=O)c1ccc(NC(=S)NC(=O)c2cc(-c3ccccc3)nc3ccccc23)cc1 | 9.36
2 | COC(=O)c1c(NC(=O)CN2CCN(Cc3ccc4c(c3)OCO4)CC2)sc(C)c1C.O=C(O)C(=O)O | 5.45
3 | CSc1cccc(CN2CCCC(CNC(=O)c3ccc(F)cc3)C2)c1 (stereo not drawn) | -19.1
4 | OCCC1CN(Cc2cccc3c2OCO3)CCN1Cc1ccccc1 (stereo not drawn) | 7.11
5 | O=C(CN(Cc1ccccc1)S(=O)(=O)c1ccc(Br)cc1)NCC1CCCO1 (stereo not drawn) | -80.5
6 | CCOc1ccc(C(=O)N2CCCN(C(=O)c3ccc(OCC)cc3)CC2)cc1 | -69.3
7 | O=C(c1ccco1)N1CCN(Cc2cc(=O)c(OCc3ccc([N+](=O)[O-])cc3)co2)CC1 | -29.4
8 | Cc1nc2ccccc2n1CCc1nc2c3ccccc3nc(SCC#N)n2n1 | -0.451
9 | O=C(Oc1ccc(N(C(=O)c2ccncc2)S(=O)(=O)c2cccs2)cc1)c1ccncc1 | 11.4
10 | CCOC(=O)Cn1nnnc1C(CC)N(Cc1ccccc1)Cc1cc2cc(C)ccc2[nH]c1=O (stereo not drawn) | -2.05
11 | O=c1cc(O)c2c(=O)n(C3CCCCC3)c3ccccc3c2o1 | 10.4
12 | COc1cc(CNC(=O)CCCC/C=C/C(C)C)ccc1O | 11.8
13 | O=C(c1nc2ccccn2c1CN1CCCC(OCc2ccccc2)C1)N1CCCC1 (stereo not drawn) | -25.7
14 | Cc1ccc(CN2C3=NCCN3c3ccccc32)cc1.Cl | -23.5
15 | COc1ccc(C(CCNCc2ccccc2)c2ccc(F)cc2)cc1 (stereo not drawn) | -17.7
16 | O=C1CC(=C2c3ccccc3-c3ccccc32)C(=O)N1CCN1CCN(c2cccc(Cl)c2)CC1 | 7.4
17 | COCCNC(=O)C1CC(c2ccccc2C(F)(F)F)=NO1 (stereo not drawn) | 14.7
18 | O=C(NNC(=O)c1cccs1)c1ccccc1 | 5.51
19 | CN1CCNC(=O)C1CC(=O)N1CC=C(c2ccc(F)cc2)CC1 (stereo not drawn) | 16.2
20 | Cc1ccc2c(c1)N(C(=O)CCC(=O)NCCCN1CCOCC1)CCO2 | 13.9
21 | COCCNC(=S)Nc1ccc2nc(N3CCCC3)cc(C)c2c1 | -50.5

Row | SMILES | hERG current change (%, negative = inhibition) at 1uM [%]
22 | O=C(/C=C/c1ccc(Cl)cc1)N1CCN(c2ccccc2[N+](=O)[O-])CC1 | -33.6
23 | CCCCNC(=O)c1cc2c(=O)n3cccc(C)c3nc2n(Cc2ccncc2)c1=N | -75.4
24 | CCCCNC(=O)c1cc2c(=O)n3cccc(C)c3nc2n(Cc2ccccc2)c1=N | -80.7
25 | CC(=O)N1CCN(c2ccccc2NC(=O)c2ccc(-c3cccc([N+](=O)[O-])c3)o2)CC1 | -81.6
26 | Cl.OC(COc1ccccc1)CN1CCN(CC(O)COc2ccccc2)CC1 (stereo not drawn) | -19.5
27 | C/C=C(\C)C(=O)NCCN1C2=NC[C@H](Cc3ccc(O)cc3)N2C[C@@H]1Cc1ccc(OC)cc1 | 10.6
28 | N#Cc1ccccc1OCc1cccc(S(=O)(=O)N2CCOCC2)c1 | 11.3
29 | COc1ccc(/C=C/c2cc(=O)c3cc(Cl)ccc3o2)cc1 | 9.88
30 | O=C(/C=C/c1ccc([N+](=O)[O-])cc1)N1CCN(Cc2ccccc2)CC1 | -63.8
31 | O=C(O)c1ccc(-n2nnnc2SCc2ccccc2)cc1 | 7.44
32 | O=C1N(C2CCCC2)C[C@@H]2C[C@@H](c3cccn3-c3ccccn3)N3CCC[C@@]123 | -28.9
33 | O=C(CN(Cc1ccc(Br)cc1)S(=O)(=O)c1ccccc1)NCC1CCCO1 (stereo not drawn) | 11.8
34 | O=C(NCCN=C1NS(=O)(=O)c2ccccc21)c1ccc2nccnc2c1 | 18.3
35 | O=C(NCc1ccco1)C(=O)NCC1OCCCN1S(=O)(=O)c1ccc(F)cc1 (stereo not drawn) | 10
36 | c1ccc(-n2c(-c3ccco3)nnc2-c2ccco2)cc1 | 5.9
37 | O=C(N/C(=C\c1ccc([N+](=O)[O-])cc1)C(=O)N1CCOCC1)c1cccc(Br)c1 | -79
38 | O=C(CN1CCN(C(C(=O)Nc2ccc(F)cc2)c2ccccc2)CC1)NC1CC1 (stereo not drawn) | -2.24
39 | CCOC(=O)N1CCN(C(=O)c2cc(-c3ccc(F)cc3)[nH]c2C)CC1 | -54.1
40 | O=S(=O)(NCC(c1cccnc1)N1CCN(Cc2ccccc2)CC1)c1ccc(Cl)cc1 (stereo not drawn) | -60.6
41 | CC(=O)NCCC(=O)Nc1sc2c(c1-c1nc3ccccc3[nH]1)CCCC2 | 7.25
42 | Cc1ccc(Cn2cnc3ccccc32)cc1 | 13

Row | SMILES | hERG current change (%, negative = inhibition) at 1uM [%]
43 | COc1cc(CN2CCC(CO)(Cc3cccc(C(F)(F)F)c3)CC2)ccc1F | -15.9
44 | COc1ccc(CCn2c(=N)c(C(=O)NC3CCCC3)cc3c(=O)n4ccccc4nc32)cc1OC | -46.9
45 | O=C(Nc1ccnn1C1CCN(C2CCCCC2)CC1)c1ccccc1 | 12.1
46 | CCN(CC)S(=O)(=O)c1ccc2c(c1)N(CC(=O)Nc1ccc(NC(C)=O)cc1)C(=O)CO2 | 10.6
47 | CC1(C)Cc2c(cnn2-c2ccc(F)cc2)C(NC(=O)C2CCC2)C1 (stereo not drawn) | -56.8
48 | CC(=O)Nc1ccc(S(=O)(=O)NCc2ccc(C(=O)NCCCN3CCC(C)CC3)cc2)cc1 | 16.7
49 | COc1nnc(-c2ccc(C)c(S(N)(=O)=O)c2)c2ccccc12 | 3.63
50 | OCCC1CN(Cc2cccn2-c2ncccn2)CCN1Cc1ccc(F)cc1 (stereo not drawn) | -74.7
51 | CC(C)OCCCNC(=O)COc1ccc2oc3c(c2c1)CCCC3 | 11.1
52 | COc1ccc(Cc2nc3c4c(ncn3n2)Oc2ccc3ccccc3c2C4c2ccc(OC)c(OC)c2)cc1 (stereo not drawn) | 5.71
53 | Cc1cccn2c(=O)c3cc(C(=O)NCc4ccco4)c(=N)n(C4CCCC4)c3nc12 | -85.5
54 | N#Cc1nc(COc2cccc(Cl)c2)oc1NCc1ccco1 | -1.39
55 | CC(C)N(C)NC(=S)Nc1ccccc1 | 8.22
56 | Cc1ccc(C(=O)c2c3ccc([N+](=O)[O-])cc3[n+]([O-])n2CCCC(N)=O)cc1 | -11.4
57 | COc1cc(C(CCN2CCN(c3ccccc3)CC2)c2c(OC)cc(OC)c3c(C)cc(=O)oc23)cc(OC)c1OC (stereo not drawn) | 9.23
58 | O=[N+]([O-])c1ccc2oc(C3CCCCC3)nc2c1 | 14.4
59 | COC(=O)c1c(NC(=O)c2nn(C)cc2Cl)sc2c1CCCC2 | 19.3
60 | CC(C)(C)OC(=O)N[C@H](C(=O)OC(C)(C)C)c1ccc(C(F)(F)F)cc1 | 12.8
61 | CCOc1ccc2nc(N3CCC(C(=O)N4CCN(c5ccccn5)CC4)CC3)sc2c1 | -17.4
62 | Cl.OC(COc1ccc(Cl)cc1)CN1CCN(c2ccccc2)CC1 (stereo not drawn) | 0.0675
63 | Cc1ccc(NC(=O)c2ccncc2)cc1S(=O)(=O)N(C)C | 0.0196

Row | SMILES | hERG current change (%, negative = inhibition) at 1uM [%]
64 | CCOC(=O)c1c(C2CC2)csc1NC(=O)CSCc1c(C)noc1C | 11.4
65 | c1ccc(CNCc2ccc3c(c2)OCO3)nc1 | 11
66 | CCOc1ccc(OCCNC2CCCC2)cc1 | 2.09
67 | CN(C(=O)CSc1nc2ccc(Br)cc2c(=O)n1Cc1ccco1)C1CCS(=O)(=O)C1 (stereo not drawn) | -83.1
68 | CC(C)CCNC(=O)C12CN(Cc3ccccc3)CC1C(c1cccc([N+](=O)[O-])c1)=NO2 (stereo not drawn) | 9.69
69 | N#Cc1nc(Cc2ccccc2)oc1N1CCCC1 | 4.79
70 | CCCCCCCNC(=O)C1(CC2CC(c3ccc(Cl)cc3)=NO2)CCN(C(=O)OC(C)(C)C)CC1 (stereo not drawn) | 18.9
71 | CCCCN(C)C1=Nc2cccc3cccc1c23 | -54.9
72 | Cc1ccc(C(=O)N/C(=C/c2ccc(-c3ccc(Br)cc3)o2)C(=O)NC2CCS(=O)(=O)C2)cc1 (stereo not drawn) | 3.65
73 | COC(=O)c1sccc1-n1cccc1C(=O)C(=O)N1CCOCC1 | -87.6
74 | CN(C)C(=O)CSc1nc2ccccc2n1Cc1ccccc1 | 4.73
75 | O=C(NCCNC(=O)c1ccc(-c2ccc(Cl)c(Cl)c2)o1)c1cnccn1 | -54.4
76 | CCC(C)(C)NC(=O)C(c1ccc(OC)cc1)N(Cc1ccco1)C(=O)CCC(=O)Nc1cc(C)on1 (stereo not drawn) | 4.86
77 | CSc1ccc(NC(=O)NCCCN2CCN(c3ccccc3F)CC2)cc1 | -12.8
78 | COc1ccc[nH]c1=O | 1.28
79 | COC(=O)CSc1ccc(C#N)c(SCC(=O)OC)c1 | 12.6
80 | O=C(CC(=O)N/N=C/c1ccccc1)NCc1ccccc1 | 8.85
81 | CCC(=O)NC(=S)Nc1ccc(NC(=O)COc2ccccc2)cc1 | 19.7
82 | Cc1cc2oc(C(=O)N(Cc3ccccc3)c3ccccn3)cc(=O)c2cc1Cl | 10.6
83 | Br.CCOC(=O)CN1C2=NCCN2c2ccccc21 | 15.4
84 | Cc1ccc(NC(=O)N2CCN(C/C=C/c3ccccc3)CC2)cc1 | -10.7
